G9a block: qHTS Assay for Inhibitors of Histone Lysine Methyltransferase G9a | Histone-lysine N-methyltransferase EHMT2 (Homo sapiens), Q96KQ7 | G9a H3K9 monomethylation, AlphaScreen, 2 h | Potency, µM (top dose mostly 102 µM), inactives show at the highest dose activity, negative = inhibition, most hits filed as inhibitors | actives 8.8% (n = 350,000); further: on the % scale 0 is the no-effect control and ±100 the full control effect; nearly all actives have a fitted effect of over 75% in size
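Chemiluminescent proximity detection of H3K9 monomethylation, read after 10 min bead incubation in the dark. Reaction: 20 nM G9a, 500 nM biotin-H3K9 peptide, 20 uM SAM cofactor, 2 h, room temperature, following 15 min enzyme-compound preincubation.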
JMJD2A Tudor inh: qHTS Assay for Inhibitors of JMJD2A-Tudor Domain | actives 4.4% (n = 390,000) | AID 504339, 2011 | Lysine-specific demethylase 4A (Homo sapiens), O75164 | Potency, µM (doses to about 114 µM), for the others: at the highest dose activity change, negative = inhibition, most hits filed as inhibitors | AlphaScreen JMJD2A-Tudor / H3K4me3 peptide binding; further: on the % scale 0 is the no-effect control and ±100 the full control effect; nearly all actives have a fitted effect of over 50% in size
HP1b binding inh: HTS for Inhibitors of HP1-beta Chromodomain Interactions with Methylated Histone Tails. Potency, µM (highest dose often 114 µM), for the others: at the highest dose activity change, negative = inhibition, most hits filed as inhibitors. AlphaScreen HP1-beta / biotin-H3K9me3 peptide binding. Chromobox protein homolog 1 (Homo sapiens), P83916. actives 0.56% (n = 390,000). AID 540317, 2011; further: nearly all actives have a fitted effect of over 70% in size
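HP1-beta protein (50 nM final) preincubated 30 min at room temperature with biotinylated H3(1-18)K9me3 peptide (50 nM) in PBS pH 7.4, 0.01% Tween-20, then compound added for 30 min. AlphaScreen streptavidin donor/nickel chelate acceptor beads (10 ug/mL final), 30 min dark, luminescence read.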
BAZ2B inh: qHTS Assay for Inhibitors of BAZ2B; actives 4.4% (n = 360,000); AID 504333, 2011; Potency, µM (titrated, usually from 114 µM), for the others: top-dose activity change, negative = inhibition, usual class: inhibitors; AlphaScreen BAZ2B-H3K14Ac peptide displacement; further: on the % scale 0 is the no-effect control and ±100 the full control effect; nearly all actives have a fitted effect of over 60% in size
Target sequence (Q9UIF8 whole entry, looked up): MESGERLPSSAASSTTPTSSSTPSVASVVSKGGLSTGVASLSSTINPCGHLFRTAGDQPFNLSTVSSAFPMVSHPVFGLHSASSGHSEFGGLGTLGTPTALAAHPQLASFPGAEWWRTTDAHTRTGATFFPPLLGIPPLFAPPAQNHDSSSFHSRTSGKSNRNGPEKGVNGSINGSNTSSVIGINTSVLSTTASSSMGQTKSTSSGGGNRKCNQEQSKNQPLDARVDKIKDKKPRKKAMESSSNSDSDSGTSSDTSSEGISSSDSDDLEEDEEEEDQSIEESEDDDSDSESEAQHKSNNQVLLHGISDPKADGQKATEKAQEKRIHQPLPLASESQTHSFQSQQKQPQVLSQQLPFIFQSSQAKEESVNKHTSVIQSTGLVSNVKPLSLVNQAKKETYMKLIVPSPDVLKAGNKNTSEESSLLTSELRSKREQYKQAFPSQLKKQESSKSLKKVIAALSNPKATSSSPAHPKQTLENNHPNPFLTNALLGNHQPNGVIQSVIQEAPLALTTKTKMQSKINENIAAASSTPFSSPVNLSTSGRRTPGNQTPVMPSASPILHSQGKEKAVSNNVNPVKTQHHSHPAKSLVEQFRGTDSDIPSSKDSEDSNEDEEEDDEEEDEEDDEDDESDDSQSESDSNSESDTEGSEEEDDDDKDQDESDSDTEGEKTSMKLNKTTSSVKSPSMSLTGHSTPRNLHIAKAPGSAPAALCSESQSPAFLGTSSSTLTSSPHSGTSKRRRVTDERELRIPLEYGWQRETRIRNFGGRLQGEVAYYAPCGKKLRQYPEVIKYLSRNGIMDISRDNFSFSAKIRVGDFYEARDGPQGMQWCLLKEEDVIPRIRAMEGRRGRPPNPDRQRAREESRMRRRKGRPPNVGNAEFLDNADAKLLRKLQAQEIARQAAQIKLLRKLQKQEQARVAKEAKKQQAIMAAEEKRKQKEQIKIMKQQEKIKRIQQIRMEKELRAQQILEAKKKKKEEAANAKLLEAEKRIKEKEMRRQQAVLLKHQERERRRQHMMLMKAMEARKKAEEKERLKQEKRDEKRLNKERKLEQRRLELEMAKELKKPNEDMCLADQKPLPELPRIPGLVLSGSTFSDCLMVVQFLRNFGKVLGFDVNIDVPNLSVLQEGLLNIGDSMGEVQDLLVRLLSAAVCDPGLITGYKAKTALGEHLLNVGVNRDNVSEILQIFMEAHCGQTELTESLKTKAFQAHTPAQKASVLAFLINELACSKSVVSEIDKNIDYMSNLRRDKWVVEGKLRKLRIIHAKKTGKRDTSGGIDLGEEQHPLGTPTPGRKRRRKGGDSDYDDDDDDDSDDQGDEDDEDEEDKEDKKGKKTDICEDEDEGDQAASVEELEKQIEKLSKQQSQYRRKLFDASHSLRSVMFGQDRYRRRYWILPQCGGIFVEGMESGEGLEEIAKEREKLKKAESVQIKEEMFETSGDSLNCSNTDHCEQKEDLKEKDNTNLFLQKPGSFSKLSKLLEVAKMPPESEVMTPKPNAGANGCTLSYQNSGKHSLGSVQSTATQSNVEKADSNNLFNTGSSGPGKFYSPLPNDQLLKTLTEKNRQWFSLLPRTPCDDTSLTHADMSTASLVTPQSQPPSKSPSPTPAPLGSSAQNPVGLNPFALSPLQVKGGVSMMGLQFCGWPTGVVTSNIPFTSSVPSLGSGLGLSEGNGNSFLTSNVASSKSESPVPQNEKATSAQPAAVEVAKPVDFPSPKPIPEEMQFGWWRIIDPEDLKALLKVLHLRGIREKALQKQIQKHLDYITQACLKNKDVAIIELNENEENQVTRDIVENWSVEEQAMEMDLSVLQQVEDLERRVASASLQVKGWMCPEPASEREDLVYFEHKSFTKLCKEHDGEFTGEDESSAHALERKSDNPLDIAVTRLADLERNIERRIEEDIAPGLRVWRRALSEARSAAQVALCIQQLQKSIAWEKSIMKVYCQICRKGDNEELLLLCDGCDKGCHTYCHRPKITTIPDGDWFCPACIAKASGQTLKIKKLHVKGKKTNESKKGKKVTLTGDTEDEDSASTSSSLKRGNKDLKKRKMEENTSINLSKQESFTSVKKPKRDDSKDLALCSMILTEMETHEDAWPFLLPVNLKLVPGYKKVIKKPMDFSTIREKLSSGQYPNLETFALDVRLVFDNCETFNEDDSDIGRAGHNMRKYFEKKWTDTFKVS
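Protein-peptide AlphaScreen: BAZ2B 50 nM, b-H3K14Ac 50 nM, 1x PBS pH 7.4 + 0.01% Tween-20. Preincubation 30 min RT; cpd 30 min RT (top 110 uM); beads 20 min RT, light-protected.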
L3MBTL1 inh: qHTS Assay for the Inhibitors of L3MBTL1; AID 485360, 2010; AlphaScreen L3MBTL1–H3K9me1 peptide binding; Potency, µM (titrated, usually from 57.1 µM), for inactives: at the highest dose activity, negative = inhibition, actives largely listed as inhibitors; actives 0.66% (n = 230,000); further: on the % scale 0 is the no-effect control and ±100 the full control effect; nearly all actives have a fitted effect of over 60% in size
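Displacement of a biotinylated histone H3(1-15) peptide monomethylated at Lys9 (75 nM) from L3MBTL1 (50 nM) was measured by AlphaScreen after a 30 min room-temperature compound incubation; cefsulodin titration served as intraplate control.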
* marks the source's active call; other numbers are inactive results; ? = inconclusive; nt = no result given; ! = not active in a repeat; [ ] = dose if it differs, or a comment. Only some compounds are listed: those with a hit (about 11% of all), similar ones and a draw of the others. The call rests on the fitted dose curve; in most records, active means well fitted inhibition curve with a large enough effect; inconclusive means small, poorly fitted or top-dose-only effect; inactive means no such curve, though single readings can be large or run the other way. Potency means the concentration at half of the fitted maximal effect.

SMILES | G9a block | JMJD2A Tudor inh | HP1b binding inh | BAZ2B inh | L3MBTL1 inh
O=C(C[n+]1cc(Br)cc2ccccc21)c1ccc(Br)cc1 | 28.2µM* | ? | 4.6% | -34.1% | -1.5%
COc1ccc(Cl)cc1NC(=O)C(C)N1CCN(C/C=C/c2ccccc2)CC1 (stereo not given) | ? | 3.55µM* | 12.6µM* | 50.1µM* | nt
COc1ccc(N=Cc2nc(-c3ccco3)oc2O)cc1 | ? | -14.9% | 24.3% | -4.6% | 1.9%
C/C(=N\NC(=O)c1ccncc1)c1cccnc1 | ? | -2.3% | 20.8% | ? | nt
O=C(N/N=C/c1ccc(N2CCCCC2)o1)C(O)(c1ccccc1)c1ccccc1 | 12.6µM* | nt | nt | -27.7% | -8.6%
CCNC(=S)NNc1nc(N2CCOCC2)nc(N2CCOCC2)n1 | ? | -11.2% | -36.6% | nt | nt
COc1ccc(N(CC(=O)N2CCN(c3ccccc3)CC2)S(=O)(=O)c2c(C)nn(C)c2C)cc1 | -1.9%[59 µM] | -8.7% | 26.6% | nt | nt
O=C(Nc1ccc(F)c(F)c1)c1cc(S(=O)(=O)N2CCN(c3ccccn3)CC2)ccc1F | ? | -18.0% | 9.5% | -0.8% | nt
Cc1cccc(N2C(=O)C(O)=C(C(=O)c3cccs3)C2c2cccc(Oc3ccccc3)c2)n1 (stereo not given) | 50.1µM* | -33.1% | 18.7% | ? | ?
CSc1cccc(NC(=S)N2CCCN(Cc3cccc(Cl)c3)C2)c1 | 4.7%[59 µM] | ? | 0.3% | 25.1µM* | nt
Cc1c(N)cc(N)cc1C(=O)O | 79.4µM* | -11.7% | 0.6% | -35.2% | nt
O=C(O)c1cccc(N/N=C/c2ccc(F)c(F)c2)c1 | 7.94µM* | -18.2% | 39.4% | 5.7% | 16.0%
CCCn1cc(S(=O)(=O)c2cccc(Cl)c2)c(=O)c2cc(F)c(N3CCCC3)cc21 | 1.4%[59 µM] | 10.6% | 43.6% | 6.0% | nt
CCCCN(CCCC)S(=O)(=O)c1ccc(NC(=O)Cc2cccs2)cc1 | -36.5%[59 µM] | 44.7µM* | -27.2% | ? | nt
Nc1nccc(/C=C/c2ccc(Cl)cc2)n1 | -23.3% | 12.1% | 24.1% | -2.9% | -1.8%
CCN1C(=O)/C(=C/N2CCc3ccccc32)SC1=S | 1.2%[12.7 µM] | -4.5% | 20.9% | -2.6% | -2.3%
CC(=O)N1CCN(Cc2nc3cc(NC(=O)COc4cccc(C)c4)ccc3n2C)CC1 | 6.31µM* | -21.0% | 10.3% | ? | nt
Cc1scc(CN2CCN(c3ccc(F)cc3)CC2)c1C | ? | ? | 13.4% | -38.1% | nt
CC(=O)c1ccc(NC(=O)CCS(=O)(=O)c2ccc3c(c2)n(C)c(=O)c(=O)n3C)cc1 | ? | 79.4µM* | -18.0% | 79.4µM* | -11.7%
O=C(N/N=C/c1ccc(O)cc1)c1cccc(N/N=C/c2ccc(O)cc2)c1 | 10µM* | -14.0%[11.4 µM] | -20.4% | -24.3% | -7.9%
Cn1c(SCC(=O)c2ccc3c(c2)OCCO3)nnc1C1CC1 | 22.4µM* | -10.7%[57.1 µM] | 43.1% | -0.8% | 5.6%
COc1ccc(-n2cccc2/C=C2/NC(=O)N(c3cccc(Cl)c3)C2=O)cc1 | ? | -7.7% | 20.7% | -37.8% | -2.8%
CC(=O)NCCNC(=O)CCCn1c(=O)[nH]c2ccsc2c1=O | 5.6%[59 µM] | -9.9% | 21.8% | 2.6% | nt
CCOC(=O)N1CCN(C2CCCN(C(=O)c3ccccc3C(F)(F)F)C2)CC1 (stereo not given) | 70.8µM* | -9.7% | 35.2% | -27.0% | nt
COc1cc2nc(NC(=O)c3ccc(S(=O)(=O)N4CCOCC4)cc3)sc2cc1OC | 1.9%[59 µM] | -8.1% | 14.4%[57 µM] | 7.3% | nt
COc1ccc(S(=O)(=O)N2CCCCC2)cc1C(=O)N1CCCC1 | 20.9%[0.501 µM] | -9.5% | 35.9% | -1.8% | nt
C/C(=N\NC(=S)Nc1ccc(C)cc1)c1cccc(N)c1 | 44.7µM* | ? | -25.1% | ? | -13.6%
COc1cc(OC)cc(C(=O)N2CCN(C(=O)c3ccc(-c4ccccc4)cc3)CC2)c1 | ? | -11.0% | 20.5% | -19.7% | 0.7%
